FLuc counter: qHTS profiling assay for firefly luciferase inhibitor/activator using purifed enzyme and Km concentrations of substrates (counterscreen for miR-21 project); Luciferin 4-monooxygenase (Photinus pyralis), P08659; purified FLuc, Km substrates, luminescence inhibition; Potency, µM (titrated, usually from 57.5 µM), for inactives: at the top dose activity change, negative = inhibition, usual class: inhibitors; 360,000 tested, 6.9% active;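 note: plate controls were vehicle for no effect and reference inhibitor for full effect; nearly all actives have a fitted effect of over 55% in size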
Target sequence (P08659 whole entry, looked up): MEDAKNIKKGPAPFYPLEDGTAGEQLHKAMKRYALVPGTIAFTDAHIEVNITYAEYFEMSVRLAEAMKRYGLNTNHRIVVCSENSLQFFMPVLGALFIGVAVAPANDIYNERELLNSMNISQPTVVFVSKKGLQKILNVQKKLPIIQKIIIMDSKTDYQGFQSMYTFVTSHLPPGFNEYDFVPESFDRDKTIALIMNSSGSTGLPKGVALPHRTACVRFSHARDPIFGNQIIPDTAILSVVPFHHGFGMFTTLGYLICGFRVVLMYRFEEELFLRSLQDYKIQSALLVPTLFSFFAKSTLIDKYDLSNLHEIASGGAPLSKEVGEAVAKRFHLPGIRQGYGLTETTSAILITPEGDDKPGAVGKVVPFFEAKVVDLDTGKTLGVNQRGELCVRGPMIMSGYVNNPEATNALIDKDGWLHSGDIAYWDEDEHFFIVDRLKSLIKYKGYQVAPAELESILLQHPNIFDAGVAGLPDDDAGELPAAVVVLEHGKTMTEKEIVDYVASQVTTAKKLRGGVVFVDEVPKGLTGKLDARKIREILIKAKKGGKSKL
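Purified P. pyralis luciferase (10nM final) with 10uM D-luciferin and 10uM ATP (Km levels) in 50mM Tris acetate pH 7.5, 10mM Mg acetate, 0.01% Tween-20, 0.05% BSA; qHTS 6-point titration, ~60 µM downward; luminescence read.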
NPC1 prom act: qHTS Assay for NPC1 Promoter Activators. Huh7 NPC1 promoter luciferase reporter, 24 h. Potency, µM (top dose mostly 9.22 µM), for inactives: at the top dose activation, usual class: activators. 320,000 tested, 2.4% active; note: % of control where 0% means no effect; nearly all actives have a fitted effect of over 60% in size
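Luminescence read-out of NPC1 promoter-driven luciferase in stably transfected Huh7 cells; compounds delivered in DMSO and left 24 h at 37C, 5% CO2, qHTS titration format.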
ELG1 genotoxic: qHTS screen for small molecules that induce genotoxicity in human embryonic kidney (HEK293T) cells expressing luciferase-tagged ELG1; HEK293T ELG1-luciferase reporter, luminescence, 16 h; Potency, µM (top dose mostly 46 µM), for inactives: at the top dose activity change, positive = activation, actives largely listed as activators; 330,000 tested, 1.3% active; AID 504466, 2011; note: % of control where 0% means no effect; nearly all actives have a fitted effect of over 60% in size
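Genotoxicity was scored as increased ELG1-luciferase reporter signal, measured by ONE-Glo luminescence (30 min, room temperature). Compound or vehicle exposure of the HEK293T reporter cells lasted 16 hr at 37°C.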
ELG1 DNA repair: qHTS screen for small molecules that inhibit ELG1-dependent DNA repair in human embryonic kidney (HEK293T) cells expressing luciferase-tagged ELG1 | AID 504467, 2011 | 330,000 tested, 2.3% active | Potency, µM (top dose mostly 46.1 µM), without a hit: top-dose activity change, negative = inhibition, actives largely listed as inhibitors | HEK293T ELG1-luciferase reporter, luminescence, 16 h; DNA damage induced by 5-fluorouridine; note: % is set by controls: 0 for no effect and ±100 for the full control effect; nearly all actives have a fitted effect of over 55% in size
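HEK293T cells expressing luciferase-tagged ELG1 (2,000/well) received 5-Fluorouridine plus compound or DMSO for 16 hr at 37 °C. Luciferase was read by ONE-Glo luminescence after 30 min at room temperature.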
Rab9 promoter act: qHTS Assay for Rab9 Promoter Activators. Huh7 Rab9 promoter-luciferase reporter, luminescence, 24 h. Potency, µM (doses to about 9.22 µM), for the others: top-dose activation, negative = inhibition, actives largely listed as activators. 320,000 tested, 2.8% active; note: % of control where 0% means no effect; nearly all actives have a fitted effect of over 60% in size
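Cell-based reporter: Huh7 stable for Rab9 promoter-driven luciferase, plated in reduced-serum medium with 10% FBS at 1500 cells/well, compound-treated 24 h at 37 °C, luminescence read after 10 min reagent.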
SMN2 splice enh: qHTS Assay for Enhancers of SMN2 Splice Variant Expression; HEK293 SMN2-luciferase splicing reporter, luminescence, 30-36 h; Potency, µM (highest dose often 46.1 µM), for the others: at the highest dose activity change, positive = activation, most hits filed as activators; 210,000 tested, 2.8% active; note: % of control where 0% means no effect; nearly all actives have a fitted effect of over 55% in size
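HEK293 cells carry an SMN2 […]–luciferase reporter in which exon 7 inclusion puts luciferase in frame. Cells were plated 10-12 h before compound addition, then incubated 30-36 h at 37C. ONE-Glo luminescence was read; sodium butyrate at 4.5 mM final served as control.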
ELG1 FLuc counter: qHTS screen for small molecules that inhibit ELG1-dependent DNA repair: Hit Confirmation in Cell-Based Luciferin Assay; shares compounds with ELG1 DNA repair; Potency, µM (series often up to 46.1 µM), inactives show at the highest dose activity change, negative = inhibition, most hits filed as inhibitors; cell-free firefly luciferase luminescence counter-screen, ViewLux; AID 624247, 2012; 350 tested, 3% active; note: % is set by controls: 0 for no effect and ±100 for the full control effect
ELG1 Luc conf: HTS assay for small molecules that inhibit ELG1-dependent DNA repair in human embryonic kidney (HEK293T) cells expressing luciferase-tagged ELG1: Hit Confirmation; shares compounds with ELG1 DNA repair; HEK293T ELG1-luciferase levels, luminescence; cells co-treated with 5-fluorouridine; Potency, µM (titrated, usually from 46.1 µM), inactives show at the highest dose activity change, negative = inhibition, most hits filed as inhibitors; 670 tested, 68% active; AID 624248, 2012; note: % is set by controls: 0 for no effect and ±100 for the full control effect; nearly all actives have a fitted effect of over 55% in size
ELG1-Luc MMS: confirmation of human ELG1 repair inhibitors, MMS stimulated; shares compounds with ELG1 DNA repair; AID 624249; Potency, µM (highest dose often 46.1 µM), for inactives: top-dose activity change, negative = inhibition, actives largely listed as inhibitors; HEK293T luciferase-tagged ELG1 level, MMS stimulated; 670 tested, 53% active; note: % is set by controls: 0 for no effect and ±100 for the full control effect; nearly all actives have a fitted effect of over 60% in size
ELG1 5FU viab: qHTS screen for small molecules that inhibit ELG1-dependent DNA repair: Hit Confirmation with 5FU Viability; shares compounds with ELG1 DNA repair; cell viability with 5-FU, ELG1-dependent repair; Potency, µM (titrated, usually from 46.1 µM), inactives show top-dose activity change, negative = viability loss, hits mostly cytotoxic; 670 tested, under 10 active;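 note: ELG1-luc HEK293T cells cotreated with 5-fluorouridine at 10 µM final; viability measured 16 h after compound addition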
ELG1 MMS viab: qHTS screen for small molecules that inhibit ELG1-dependent DNA repair: Hit Confirmation with MMS Viability; shares compounds with ELG1 DNA repair; Cell viability with MMS, ELG1-dependent DNA repair; Potency, µM (highest dose often 46.1 µM), inactives show at the highest dose activity change, negative = viability loss, usual class: cytotoxic; 670 tested, 33% active;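 note: ELG1-luc HEK293T cells co-treated with 10 µM MMS; viability read 16 h after compound addition; % is set by controls: 0 for no effect and ±100 for the full control effect; nearly all actives have a fitted effect of over 60% in size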
ELG1 unstim viab: qHTS screen for small molecules that inhibit ELG1-dependent DNA repair: Hit Confirmation with Unstimulated Viability Assay. Potency, µM (titrated, usually from 45.9 µM), for inactives: top-dose activity change, negative = loss of viability, hits mostly cytotoxic. cell viability counter-screen, unstimulated, luminescence. shares compounds with ELG1 DNA repair. 900 tested, 8% active;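 note: compound exposure lasted 16 hours before reading; % is set by controls: 0 for no effect and ±100 for the full control effect; nearly all actives have a fitted effect of over 55% in size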
FLuc enzyme: qHTS screen for small molecules that inhibit ELG1-dependent DNA repair: Hit Confirmation in Biochemical Luciferin Assay; shares compounds with ELG1 DNA repair; purified firefly luciferase, luminescence counter-screen; Potency, µM (titrated, usually from 57.5 µM), inactives show at the top dose activity, negative = inhibition, most hits filed as inhibitors; 350 tested, 10% active; note: % is set by controls: 0 for no effect and ±100 for the full control effect
* = called active by the depositor; ? = inconclusive; nt = not tested or not shown. A selection: hits, their analogues and other compounds. The true share with any hit is near 9.4%. Calls come from the whole dose curve; as a rule, active = well fitted curve in the direction sought with a large enough effect; inconclusive = small, poorly fitted or top-dose-only effect, or another doubt; inactive = no such curve, though single readings can be large; an effect the other way counts as inactive or inconclusive. Potency is the fitted concentration of half-maximal effect.

SMILES	FLuc counter	NPC1 prom act	ELG1 genotoxic	ELG1 DNA repair	Rab9 promoter act	SMN2 splice enh	ELG1 Luc conf	ELG1-Luc MMS	ELG1 5FU viab	ELG1 MMS viab	ELG1 unstim viab	others
Cn1c(=O)c2[nH]c(CN(Cc3ccccc3)Cc3ccccc3)nc2n(C)c1=O	1%	-1%	-10%	4.1µM*	2%	-42%	7.9µM*	?	-9%	?	?
CCCCn1cc2c(c1-c1ccc(Cl)cc1)c(=O)n(C)c(=O)n2C	-13%	nt	nt	nt	nt	11%	nt	nt	nt	nt	nt
CCn1c(SCC(=O)N2CC(C)OC(C)C2)nc2c([nH]c3ccccc32)c1=O (centres undefined)	-4%	1%	-2%	3.3µM*	2%	nt	10µM*	-5%	?	20%	6%
CCc1cccc(CC)c1NC(=O)C(CC)n1nc(C)n2c(cc3cc(C)ccc32)c1=O (centres undefined)	1%	nt	nt	nt	nt	7%	nt	nt	nt	nt	nt
CCc1cccc(NC(=O)Cn2cc(C=O)c3ccccc32)c1	-4%	-5%	9%	3.7µM*	-2%	-72%	?	2.5µM*	1%	2.8µM*	-18%
COc1ccc(OC)c(CN2CCN(CC(=O)Nc3ccccc3C(=O)NC3CC3)CC2)c1	-2%	-1%	-7%	?	-6%	nt	7.1µM*	?	?	?	?
CC(C)(C)OC(=O)C[C@@H]1C/C=C\C[C@@H](CC(=O)N(CCO)Cc2ccccc2)C(=O)NC[C@H](c2ccccc2)OC1=O	nt	nt	-13%	1.5µM*	nt	nt	13µM*	7.9µM*	11%	?	?
Cc1cccc(C(=O)OCC(=O)c2c(N)n(CC(C)C)c(=O)n(C)c2=O)c1[N+](=O)[O-]	-3%	-1%	?	4.5µM*	-12%	nt	13µM*	7.1µM*	3%	6.3µM*	?
O=C(CSc1nnc(-c2ccc(O)cc2)o1)Nc1ccccc1Br	nt	2.8µM*	10µM*	?	3.2µM*	nt	nt	nt	nt	nt	-2%
CCn1c(=O)n(CC)c2cc(S(=O)(=O)N3CCCCC3)c(C)cc21	0%	-2%	?	?	5%	?	nt	nt	nt	nt	-15%	ELG1 FLuc counter=35%;FLuc enzyme=6%
CCOC(=O)NN=C1c2ccccc2-c2ccccc21	-12%	-1%	-6%	-3%	-3%	nt	nt	nt	nt	nt	nt
COC(=O)c1cc2oc3ccccc3c2n1Cc1nc(-c2ccc(Cl)cc2)oc1C	4%	nt	nt	nt	nt	3%	nt	nt	nt	nt	nt
Cc1ccc(-c2csc(=Nc3cccnc3)n2CCCn2ccnc2)cc1C	-1%	5%	-12%	2.9µM*	-7%	-40%	4µM*	6.3µM*	-3%	10µM*	22µM*	ELG1 FLuc counter=?;FLuc enzyme=1%
CCOc1ccc2nc(SCC(=O)NC3CC3)sc2c1	5%	?	-8%	-3%	?	nt	nt	nt	nt	nt	nt
CCOC(=O)c1ccc(OC(=O)c2cn(-c3ccc(C)cc3)c(=O)c3ccccc23)cc1	-1%	nt	nt	nt	nt	nt	nt	nt	nt	nt	nt
CCCNc1nc2c(c(=O)n(C)c(=O)n2C)n1Cc1cccc(C)c1	2%	-21%	-11%	1.3µM*	-19%	-41%	?	6.3µM*	3%	7.9µM*	-18%
CCOc1ccc(C(=O)Nc2ccccc2N2CCN(C(=O)c3ccccc3)CC2)cc1[N+](=O)[O-]	-1%	-8%	-8%	4.6µM*	-10%	nt	6.3µM*	?	6%	-1%	-15%
O=C(NC(Cc1c[nH]c2ccccc12)C(=O)Nc1ccc(F)cc1)c1cccs1 (centres undefined)	2%	-6%	-7%	?	-6%	156%	nt	nt	nt	nt	nt
COc1ccc(-c2cc3cc(F)ccc3cn2)cc1	nt	nt	?	?	nt	nt	nt	nt	nt	nt	-6%
COc1cc(/C=N\Nc2nc(-c3ccc(C)cc3)c(NC(C)=O)s2)ccc1O	?	-3%	2%	?	0%	nt	nt	nt	nt	nt	nt

Screening results deposited in PubChem by National Center for Advancing Translational Sciences (NCATS).
